# The full list was thinned out, with the strongest signals kept by preference.
# Key:
# Test in all cases: glycan array binding signal (z-score within array); higher = stronger binding
# Details in all cases: glycan notation: IUPAC condensed, linker removed
# [1] = system: Neu5Ac(a2-3)Gal(b1-4)GlcNAc(b1-3)Gal(b1-4)GlcNAc(b1-3)Gal(b1-4)GlcNAc
# Summary of the method: (§1)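 From the Consortium for Functional Glycomics database, 3228 arrays were curated, keeping only those whose protein sequence was available. Binding is given as a within-array Z-score averaged across arrays sharing a protein sequence and across linkers. Negative Z-scores can be read as non-binding.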
# [2] = system: Neu5Ac(a2-3)Gal(b1-4)GlcNAc(b1-3)Gal(b1-4)GlcNAc
# Summary of the method: as §1
# [3] = system: Neu5Ac(a2-3)Gal(b1-4)GlcNAc(b1-3)Gal(b1-4)GlcNAc(b1-3)[Neu5Ac(a2-3)Gal(b1-4)GlcNAc(b1-3)Gal(b1-4)GlcNAc(b1-6)]GalNAc
# Summary of the method: as §1
# [4] = system: Neu5Ac(a2-3)Gal(b1-4)GlcNAc(b1-3)[Neu5Ac(a2-3)Gal(b1-4)GlcNAc(b1-6)]GalNAc
# Summary of the method: as §1
# [5] = system: Neu5Ac(a2-3)Gal(b1-4)GlcNAc(b1-6)[Neu5Ac(a2-3)Gal(b1-3)]GalNAc
# Summary of the method: as §1
# [6] = system: Neu5Ac(a2-3)Gal(b1-4)GlcNAc(b1-3)Gal(b1-4)[Fuc(a1-3)]GlcNAc
# Summary of the method: as §1
# [7] = system: Neu5Ac(a2-3)Gal(b1-4)GlcNAc(b1-6)[Gal(b1-3)]GalNAc
# Summary of the method: as §1
# [8] = system: Neu5Ac(a2-3)Gal(b1-4)GlcNAc(b1-3)Gal
# Summary of the method: as §1
# [9] = system: Neu5Ac(a2-3)Gal(b1-4)GlcNAc(b1-6)GalNAc
# Summary of the method: as §1
# [10] = system: Neu5Ac(a2-3)Gal(b1-4)GlcNAc6S
# Summary of the method: as §1
# 6RG (Lolium perenne), sequence (chain, as listed by the source): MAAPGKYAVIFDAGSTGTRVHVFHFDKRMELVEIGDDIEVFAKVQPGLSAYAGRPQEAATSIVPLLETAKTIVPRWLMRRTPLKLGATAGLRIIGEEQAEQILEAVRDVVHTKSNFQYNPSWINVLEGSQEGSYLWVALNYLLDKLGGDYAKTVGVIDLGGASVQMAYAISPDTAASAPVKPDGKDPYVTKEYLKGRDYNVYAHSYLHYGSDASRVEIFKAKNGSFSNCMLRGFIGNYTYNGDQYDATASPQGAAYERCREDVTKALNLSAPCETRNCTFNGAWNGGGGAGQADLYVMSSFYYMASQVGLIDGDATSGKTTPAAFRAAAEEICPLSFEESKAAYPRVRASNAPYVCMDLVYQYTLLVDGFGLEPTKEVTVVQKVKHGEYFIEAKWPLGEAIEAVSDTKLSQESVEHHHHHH
# PILRa (Mus musculus), Q2YSF3, sequence (Q2YSF3 entry or part of it): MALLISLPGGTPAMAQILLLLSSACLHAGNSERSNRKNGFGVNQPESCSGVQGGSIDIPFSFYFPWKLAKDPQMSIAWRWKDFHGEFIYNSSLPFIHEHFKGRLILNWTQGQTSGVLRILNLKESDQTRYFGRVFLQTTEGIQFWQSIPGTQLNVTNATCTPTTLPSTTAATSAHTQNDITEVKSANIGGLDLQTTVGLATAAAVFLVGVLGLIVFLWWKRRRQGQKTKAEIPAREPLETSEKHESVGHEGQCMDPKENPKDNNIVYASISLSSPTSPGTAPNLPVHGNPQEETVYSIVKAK
# Avaren (Actinomycete K97), sequence (chain, as listed by the source): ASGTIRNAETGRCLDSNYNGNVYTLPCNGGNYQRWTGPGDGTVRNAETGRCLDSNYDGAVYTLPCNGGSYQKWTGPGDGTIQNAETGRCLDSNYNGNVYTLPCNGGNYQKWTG
# C3b (Homo sapiens), P01024, sequence (P01024 23-667): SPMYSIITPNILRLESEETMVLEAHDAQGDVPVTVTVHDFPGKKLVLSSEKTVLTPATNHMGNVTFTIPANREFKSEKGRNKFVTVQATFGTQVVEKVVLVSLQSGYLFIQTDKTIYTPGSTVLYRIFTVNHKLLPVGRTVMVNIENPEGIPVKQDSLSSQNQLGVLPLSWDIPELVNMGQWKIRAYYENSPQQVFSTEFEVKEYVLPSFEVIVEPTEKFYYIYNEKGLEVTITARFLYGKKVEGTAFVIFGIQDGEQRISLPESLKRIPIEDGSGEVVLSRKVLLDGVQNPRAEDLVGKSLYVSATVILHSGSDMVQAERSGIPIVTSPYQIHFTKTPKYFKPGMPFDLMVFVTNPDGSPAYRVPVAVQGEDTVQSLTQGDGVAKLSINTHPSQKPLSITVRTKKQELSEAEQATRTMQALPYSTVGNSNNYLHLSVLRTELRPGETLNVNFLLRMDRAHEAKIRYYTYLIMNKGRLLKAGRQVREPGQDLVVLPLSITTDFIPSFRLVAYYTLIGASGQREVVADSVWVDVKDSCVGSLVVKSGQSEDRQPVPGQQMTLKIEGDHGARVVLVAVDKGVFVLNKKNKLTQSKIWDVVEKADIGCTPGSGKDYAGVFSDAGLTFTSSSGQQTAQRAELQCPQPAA
# CHT (Homo sapiens), sequence (chain, as listed by the source): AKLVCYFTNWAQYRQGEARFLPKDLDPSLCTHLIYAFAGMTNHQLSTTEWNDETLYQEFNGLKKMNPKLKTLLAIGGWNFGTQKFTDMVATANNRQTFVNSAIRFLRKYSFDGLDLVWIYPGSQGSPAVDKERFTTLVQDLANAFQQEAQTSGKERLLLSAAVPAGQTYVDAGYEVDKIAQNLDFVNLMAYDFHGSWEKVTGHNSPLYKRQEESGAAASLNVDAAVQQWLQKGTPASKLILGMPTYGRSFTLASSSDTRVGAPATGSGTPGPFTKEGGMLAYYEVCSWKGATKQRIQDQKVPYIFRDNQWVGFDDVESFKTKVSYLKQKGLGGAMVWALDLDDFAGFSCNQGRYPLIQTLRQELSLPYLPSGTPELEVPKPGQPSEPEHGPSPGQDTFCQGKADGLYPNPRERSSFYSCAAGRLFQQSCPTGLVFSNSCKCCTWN
substance,measurement,setting,value
"C3b (Homo sapiens), P01024",glycan array binding signal (z-score),[1],0.362
same,glycan array binding signal (z-score),[2],-0.787
"Siglec-8 (Homo sapiens), Q9NYZ4",glycan array binding signal (z-score),[1]; mutation: R125K,-0.378
same,glycan array binding signal (z-score),[3],-0.138
same,glycan array binding signal (z-score),[4],-0.207
"PILRa (Mus musculus), Q2YSF3",glycan array binding signal (z-score),[2],1.21
same,glycan array binding signal (z-score),[5],-0.272
6RG (Lolium perenne),glycan array binding signal (z-score),[6],-0.244
same,glycan array binding signal (z-score),[7],-0.075
MpAFP RI GFP (Marinomonas primoryensis),glycan array binding signal (z-score),[8],-0.665
same,glycan array binding signal (z-score),[9],-0.342
Avaren (Actinomycete K97),glycan array binding signal (z-score),[5],-0.138
same,glycan array binding signal (z-score),[10],-0.116
CHT (Homo sapiens),glycan array binding signal (z-score),"[10]; mutation: D138V, E140I",-0.118

# Source: the supplement of paper PMC8728848
